# Assay outcomes from PubChem BioAssay.
# Shown are actives, neighbours in structure and some others; about 3.9% of the full set was active somewhere.
# HSF1 inhib – HSF1 inhibition | NIH3T3-HGL HSE-luciferase, MG132-induced, luminescence 8 h; hits give low values | activity change, negative = inhibition, % at 7.5 µM (by protocol) | 300,000 compounds, 0.77% hits | AID 2098;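 active means more than half of replicate wells show activity change below -50%, luminescence cut by over half; inconclusive means some wells, but at most half, below -50%; inactive means no replicate well below -50%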;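 further: luciferase reports HSF-1 transcriptional activity via heat shock element; 0% = median of DMSO wells and -100% = zero luminescence signal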
# MITF TRPM1 HTS – MITF TRPM1 promoter activation in melanoma cells. 300,000 compounds, 0.75% hits. SK-MEL-5 TRPM1-promoter luciferase, 24 h; % of positive control, neutral wells = 0. activation, % at 12.5 µM. AID 588334;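 active means mean activation of at least 80% with every replicate also reaching 80%; inconclusive means mean reaches 80% but some replicate falls short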;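 further: 0% = neutral control wells and 100% = parthenolide positive control wells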
# Wnt act – activates Wnt/beta-catenin signaling in a reporter cell assay | activator, plate reader | activation, % at 9.35 µM | 300,000 compounds, 1.2% hits | AID 743398; in the data active means activation above about 30%, passing the limit was not always enough; inconclusive means no clear call, values can overlap the other calls;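 further: 0% = neutral control wells and 100% = positive control wells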
# HSF1 activator – increases HSF-1 driven luciferase reporter signal | NIH3T3-HGL HSF-1 luciferase reporter, MG132, 8 h; 100% = twice DMSO control signal | activation, % at 9 µM | 300,000 compounds, 1.7% hits;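 active means mean replicate activation of at least 50% with a set share of replicates each reaching 50%; inconclusive means only one of those two conditions met; inactive means mean below 50% and too few replicates reaching it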;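 further: 0% = median of the neutral control wells and 100% = twice that signal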
# esBAF inh – blocks esBAF chromatin remodeling in mouse ES cells | Bmi1-luciferase knock-in reporter, 24 h; 100% = twice the neutral-well signal | reporter increase, % at 12.5 µM | 350,000 compounds, 2% hits; in the data active means activation above about 40%; inconclusive means no clear call, values can overlap the other calls;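 further: 0% = median of the plate's neutral control wells and 100% = double that signal; a rise in the Bmi1 reporter signal indicates esBAF inhibition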
# Active calls of the source: *; ? = inconclusive; · = no result given.
SMILES,HSF1 inhib,MITF TRPM1 HTS,Wnt act,HSF1 activator,esBAF inh
C[C@@H]1CN([C@@H](C)CO)S(=O)(=O)c2ccc(C#Cc3ccccc3F)cc2O[C@H]1CN(C)CC1CC1,·,·,·,·,1
CCc1nnc(NS(=O)(=O)c2ccc(N)cc2)s1,-5,10,79*,-3,-6
Cc1noc(C)c1NC(=O)Nc1cccc2c1O[C@H](CN(C)C)[C@@H](C)CN([C@@H](C)CO)C2=O,·,·,·,·,-6
COc1ccc(Cl)cc1C(=O)Nc1ccc(Br)c(C)n1,7,5,20,18,61*
CC(=O)Nc1cc2c(cc1[N+](=O)[O-])-c1ccc(F)cc1C2,·,1,3,·,52*
CCCn1cnc2cc(NCc3cccc(OC)c3O)ccc21,-2,47,·,-5,56*
CCOC(=O)/C(=N/Nc1ccc(C)cc1)S(=O)(=O)c1ccc(Cl)cc1,·,40,·,·,54*
COc1ccc(S(=O)(=O)Nc2ccc3c(c2)CC(=O)N([C@@H](C)CO)C[C@@H](C)[C@H](CN(C)S(=O)(=O)c2ccc(F)cc2)O3)cc1,·,·,·,·,-3
CCc1ccc(C(=O)COC(=O)c2cccnc2Cl)cc1,11,23,44*,23,0
N/C(=N\OC(=O)C(c1ccccc1)c1ccccc1)c1ccccn1,39,5,·,73*,36
Fc1ccc(-n2nnc(-c3ccnc4ccccc34)n2)cc1,20,·,?,34,61*
Cc1noc(C)c1NC(=O)Nc1ccc2c(c1)C(=O)N([C@@H](C)CO)C[C@@H](C)[C@H](CN(C)CC1CCCCC1)OCCCC[C@@H](C)O2,·,·,·,·,-1
c1ccc(-c2nnsc2-c2ccccc2)cc1,-6,8,1,0,-1
COCCOC(=O)c1c(NC(=O)CN2CCc3ccccc32)sc(C(N)=O)c1C,5,-6,1,6,13
Cc1ccc(NC(=O)c2noc3c2CCc2ccccc2-3)cc1,21,·,42*,?,60*
COc1ccccc1-c1cn(CC[C@@H]2CC[C@H](NC(=O)C3CCOCC3)[C@H](CO)O2)nn1,·,·,·,·,1
CCOc1cc(C2NN=C(c3ccccc3)S2)ccc1OCc1ccccc1Cl (stereo unspecified),38,50,·,53*,·
Cc1noc(C)c1NC(=O)Nc1ccc2c(c1)C(=O)N(C)[C@@H]1CC[C@H](CC(=O)NCc3ccc(Cl)cc3)O[C@@H]1CO2,·,·,·,·,0
Cc1cccc(NC(=S)N2N=CCC2c2ccccc2)c1 (stereo unspecified),16,48,6,28,49*
Cc1cnc(NC(=O)CCCNC(=O)c2ccc(Cl)cc2)s1,·,38,52*,·,42*
C[C@H](CO)N1C[C@H](C)[C@H](CN(C)C(=O)c2ccccc2)OCCCC[C@H](C)Oc2ccc(NC(=O)Nc3ccc(F)cc3)cc2C1=O,·,·,·,·,-1
COCC(=O)N(C)C[C@H]1Oc2ncc(-c3ccccc3OC)cc2C(=O)N([C@@H](C)CO)C[C@@H]1C,·,·,·,·,-13
Cc1ccc(Nc2ncnc(-n3cccc3)n2)cc1Cl,19,41,53*,29,·
COc1ccc(S(=O)(=O)N(C)C[C@@H]2OCCCC[C@@H](C)Oc3ccc(NC(=O)C4CCCCC4)cc3C(=O)N([C@H](C)CO)C[C@@H]2C)cc1,·,·,·,·,2
COc1cccc(S(=O)(=O)N[C@H]2CC[C@H](CCNC(=O)Nc3cc(F)ccc3F)O[C@H]2CO)c1,·,·,·,·,14
SMILES,HSF1 inhib,MITF TRPM1 HTS,Wnt act,HSF1 activator,esBAF inh
CC1CCCCN1C(=O)CSc1nnc(-c2cccs2)o1 (stereo unspecified),19,?,22,44,18
CN(C)C(=O)COC(=O)c1ccccc1OCC(=O)Nc1ccc(SC(F)F)cc1,-2,0,·,-9,·
O=[N+]([O-])c1nn(-c2ccc3c(c2)OCCO3)n(O)c1=NCCCO,-2,·,41*,4,14
COc1cccc(C(=O)NC2=NCCS2)c1,7,·,44*,35,-31
Cc1ccccc1S(=O)(=O)N[C@@H]1CC[C@@H](CCn2cc(-c3ccccc3)nn2)O[C@H]1CO,·,·,·,·,-5
CN1CCSc2ccc(C(=O)NCc3cccc(F)c3)cc21,5,·,11,23,9
COc1ccc(S(=O)(=O)N2CCC(C(=O)Nc3nccs3)CC2)cc1,-8,4,-1,-3,·
CO[C@H]1CN(C)C(=O)c2ccc(NC(=O)Nc3cccc(F)c3)cc2OC[C@H](C)N(C(=O)Nc2c(C)noc2C)C[C@H]1C,·,·,·,·,-2
Cn1ccnc1SCC(=O)NC1CCCCC1,·,2,·,·,-4
c1ccc(CSc2ncnc3c2oc2ccccc23)cc1,3,2,·,1,·
